Some test systems named below: SR leukemia; RPMI-8226 leukemia; OVCAR-8 ovarian; OVCAR-5 ovarian; OVCAR-4 ovarian; SK-OV-3 ovarian; IGROV1 ovarian; OVCAR-3 ovarian; HS 578T breast; NCI/ADR-RES ovarian; T-47D breast; BT-549 breast; MDA-MB-435 melanoma; SW-620 colon; MCF7 breast; HCT-116 colon; HCC-2998 colon; KM12 colon.
Common to all, as to test: NCI-60 one-dose screen, 48 h (100 = growth as untreated, 0 = no growth, -100 = all killed)
Common to all, as to details: 10 µM unless noted

Growth data for seven molecules are collected here from PubChem BioAssay (NCI).

Compounds without any hit were thinned out: in the full panel of roughly 83,000, 20% have a hit.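 Single-dose data. Exposure time 48 hours. Values below 10 considered active.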 Values without a mark were called inactive. Calls of active or inactive are those of the source.

For the molecule `C=C(C)[C@@H]1CC[C@]2(C(=O)ON)CC[C@]3(C)[C@H](CC[C@@H]4[C@@]5(C)C/C(=C/c6ccc(Br)cc6)C(=O)C(C)(C)[C@@H]5CC[C@]43C)[C@@H]12`, the growth was 76.2% with SR leukemia; 62.2% in the test with RPMI-8226 leukemia; 68.7% in the test on OVCAR-8 ovarian; 86.5% in the test with OVCAR-5 ovarian; 75.5% in the test with OVCAR-4 ovarian; 98.6% with SK-OV-3 ovarian. Moreover, the growth is 90.4% in the test on IGROV1 ovarian; 78% with OVCAR-3 ovarian; 88.2% in the test on HS 578T breast; 74.9% in the test with NCI/ADR-RES ovarian; 49.4% with T-47D breast; 96.9% with BT-549 breast. Also, the growth in the test with MDA-MB-435 melanoma was 81.1%; in the test with SW-620 colon, 81.7%; with MCF7 breast it was 44.9%; in the test with HCT-116 colon, 48.6%; in the test with HCC-2998 colon it was 82.9%; with KM12 colon, 69.9%.
Regarding `C=C(C)[C@@H]1CC[C@]2(C(=O)NCCCN(CCC#N)CCC#N)CC[C@]3(C)[C@H](CC[C@@H]4[C@@]5(C)CCC(=O)C(C)(C)[C@@H]5CC[C@]43C)[C@@H]12`, the growth in the test on SR leukemia is 95.7%; in the test with RPMI-8226 leukemia, 103%; in the test on OVCAR-8 ovarian, 105%; with OVCAR-5 ovarian it was 103%; in the test with OVCAR-4 ovarian, 105%; with SK-OV-3 ovarian, 104%. Further, the growth is 112% with IGROV1 ovarian; 118% in the test on OVCAR-3 ovarian; 105% with HS 578T breast; 102% with NCI/ADR-RES ovarian; 91.2% in the test with T-47D breast; 118% with BT-549 breast. For the same molecule, the growth was 101% with MDA-MB-435 melanoma; 100% with SW-620 colon; 84.9% in the test with MCF7 breast; 97.1% in the test with HCT-116 colon; 104% in the test with HCC-2998 colon; 95.9% in the test on KM12 colon.
As to `Cn1ccnc1C(=O)/C=C/c1ccc(C(=O)Nc2ccc(NC(=O)CCNC(=O)c3csc(Br)n3)cc2)cc1`, the growth in the test on SR leukemia was 12.5%; in the test on RPMI-8226 leukemia, 14.5%; with OVCAR-8 ovarian it was 63.9%; in the test with OVCAR-5 ovarian, 78.8%; with OVCAR-4 ovarian it was 64.1%; in the test with SK-OV-3 ovarian it was 100%. The growth in the test on IGROV1 ovarian was 41.7%; with OVCAR-3 ovarian, 15.5%; with HS 578T breast, 95.5%; in the test on NCI/ADR-RES ovarian, 60.9%; with T-47D breast it was 58.9%; in the test with BT-549 breast, 65.4%. The growth is 44.2% in the test with MDA-MB-435 melanoma; 14.1% in the test on SW-620 colon; 17.7% in the test with MCF7 breast; 20.5% in the test with HCT-116 colon; 106% in the test on HCC-2998 colon; 33.3% with KM12 colon.
`Oc1ccc(CSc2nnc(-c3ccc(Oc4ccccc4)cc3)n2-c2ccccc2)c2cccnc12`: the growth in the test with SR leukemia is 45.8%; in the test on RPMI-8226 leukemia, 7.82% (active); with OVCAR-8 ovarian, 16.5%; in the test on OVCAR-5 ovarian, 42.7%; with OVCAR-4 ovarian it was 17.9%; in the test with SK-OV-3 ovarian it was 14.1%. Besides, the growth in the test with IGROV1 ovarian was 11.7%; in the test on OVCAR-3 ovarian it was 19.3%; with HS 578T breast it was 18.7%; with NCI/ADR-RES ovarian, 6.26% (active); in the test on T-47D breast it was 4.84% (active); with BT-549 breast, 21.7%. For the same molecule, the growth with MDA-MB-435 melanoma is 13.7%; in the test on SW-620 colon, 12.8%; with MCF7 breast, 4.86% (active); in the test with HCT-116 colon, 14.5%; with HCC-2998 colon, 30.3%; with KM12 colon, 17.7%.
For `CCCCCCCCCC[C@@H](C)[C@@H]1CC(=O)N[C@H]([C@@H](C)O)C(=O)N[C@@H](C)C(=O)N[C@H](C)C(=O)N[C@@H](CCC(N)=O)C(=O)N[C@H](Cc2ccc(O)cc2)C(=O)N[C@@H](C(C)CC)C(=O)O1` (stereo partly specified), the growth is 75% in the test on SR leukemia; 35.1% in the test on RPMI-8226 leukemia; 51.8% in the test on OVCAR-8 ovarian; 92.2% in the test with OVCAR-5 ovarian; 30.9% with OVCAR-4 ovarian; 66.5% with SK-OV-3 ovarian. Also, the growth in the test on IGROV1 ovarian is 76.2%; with OVCAR-3 ovarian, 48.4%; in the test on HS 578T breast, 89%; in the test with NCI/ADR-RES ovarian it was 93.6%; with T-47D breast, 28%; in the test with BT-549 breast it was 72.1%. Also, the growth was 75.3% in the test on MDA-MB-435 melanoma; 81.9% in the test on SW-620 colon; 38.9% with MCF7 breast; 64.6% with HCT-116 colon; 68.3% with HCC-2998 colon; 81.4% in the test with KM12 colon.
Take `COC[C@@]1(C)CC[C@]2(C)CC[C@]3(C)C(=CC[C@@H]4[C@@]5(C)CCCNC(C)(C)[C@@H]5CC[C@]43C)C2C1` (stereo partly specified): the growth is 4.07% (active) with SR leukemia; 21.3% in the test on RPMI-8226 leukemia; 88.6% in the test on OVCAR-8 ovarian; 80% with OVCAR-5 ovarian; 65.6% in the test on OVCAR-4 ovarian; 104% in the test on SK-OV-3 ovarian. Besides, the growth was 52.3% in the test on IGROV1 ovarian; 78.3% in the test with OVCAR-3 ovarian; 78.5% in the test with HS 578T breast; 72.6% in the test on NCI/ADR-RES ovarian; 70.5% in the test on T-47D breast; 87.4% with BT-549 breast. Further, the growth with MDA-MB-435 melanoma is 44.2%; in the test on SW-620 colon, 53.2%; with MCF7 breast it was 23.9%; with HCT-116 colon it was 40.1%; with HCC-2998 colon, 58.8%; in the test on KM12 colon, 61.4%.
For `CC(=O)NC(C)(C)C(=O)N[C@@H](C)C(=O)NC(C)(C)C(=O)N[C@@H](C)C(=O)NC(C)(C)C(=O)N[C@@H](C)C(=O)N[C@@H](CCC(N)=O)C(=O)NC(C)(C)C(=O)N[C@H](C(=O)NC(C)(C)C(=O)NCC(=O)N[C@@H](CC(C)C)C(=O)NC(C)(C)C(=O)N1CCC[C@H]1C(=O)N[C@H](C(=O)NC(C)(C)C(=O)NC(C)(C)C(=O)N[C@@H](CCC(N)=O)C(=O)N[C@@H](CCC(N)=O)C(=O)N[C@H](CO)CC1CCCCC1)C(C)C)C(C)C`, the growth with SR leukemia was 43.6% [5 µM]; with RPMI-8226 leukemia, -3.49% [5 µM] (active); in the test with OVCAR-8 ovarian, 44.2% [5 µM]; in the test on OVCAR-5 ovarian, 55.1% [5 µM]; with OVCAR-4 ovarian it was 23.8% [5 µM]; with SK-OV-3 ovarian, 45.1% [5 µM]. For the same molecule, the growth in the test on IGROV1 ovarian was 49.3% [5 µM]; with OVCAR-3 ovarian, 35% [5 µM]; in the test on HS 578T breast it was 62.1% [5 µM]; in the test on NCI/ADR-RES ovarian, 96.9% [5 µM]; in the test with T-47D breast, 25% [5 µM]; in the test on BT-549 breast, -4.41% [5 µM] (active). The growth in the test on MDA-MB-435 melanoma was 9.46% [5 µM] (active); in the test on SW-620 colon, 37.1% [5 µM]; in the test with MCF7 breast it was 17.2% [5 µM]; in the test with HCT-116 colon it was 49.3% [5 µM]; in the test on HCC-2998 colon, 49.9% [5 µM]; with KM12 colon, 63.3% [5 µM].
